Compound activity (PubChem)
Rows were chosen to be rich in hits. Some 7.5% of all compounds tested hit in one or more screens of this group.
Vaccinia Venus = inhibitors of vaccinia virus (Venus reporter) | Vaccinia virus Venus reporter expression, fluorescence | Potency, µM (highest dose often 36.5 µM), actives largely listed as inhibitors | actives 0.46% (n = 330,000); calls by dose curve; tested in A549 cells; also: nearly all actives have a fitted effect of over 30% in size
FMDV inh = foot and mouth disease virus antiviral activity; actives 1.2% (n = 410,000); Potency, µM (series often up to 57.9 µM), usual class: inhibitors; FMDV antiviral cell-based qHTS; calls by dose curve; tested in HEK293T cells; also: read-out not given here; nearly all actives have a fitted effect of over 45% in size
Vaccinia mCherry = vaccinia inhibition (mCherry reporter); Vaccinia virus mCherry reporter infection, fluorescence; Potency, µM (highest dose often 36.5 µM), usual class: inhibitors; actives 0.63% (n = 310,000); AID 720579; calls by dose curve; tested in A549 cells; also: nearly all actives have a fitted effect of over 35% in size
HCMV antiviral = human cytomegalovirus inhibition; HFF cells, HCMV-luciferase reporter, 72 h; stronger effect = lower value; activity change, negative = inhibition, % at 57.5 µM; actives 4.5% (n = 410,000); AID 1259415; in the data active = activity change below about -60%; inconclusive = no clear call, values can overlap the other calls; inactive = above about -39%
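Screen run at 2 compound doses on HFFs infected with reporter HCMV, MOI 1 PFU/cell. Luciferase activity from cell lysates at 72 h post infection gave inhibition relative to buffer-only and Salinomycin wells.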
HCV inhibitor = HCV inhibition; Huh7.5.1 HCVcc-Cre infection, luciferase reporter, 44 h; actives 3.4% (n = 340,000); Potency, µM (top dose mostly 41.8 µM), most hits filed as inhibitors
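Compounds are dispensed onto cells plated 4 h earlier at 1,000 per well, with HCVcc-Cre virus (about 0.5 moi) added next. Following 44 h of culture, luminescent signal is measured for 15 sec after 15 min with substrate at room temperature.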
Giardia FBPA inh = inhibitors of Giardia lamblia fructose-1,6-bisphosphate aldolase; A8B2U2; purified Giardia FBPA; Potency, µM (titrated, usually from 59.6 µM), usual class: inhibitors; actives 0.71% (n = 290,000); also: nearly all actives have a fitted effect of over 55% in size
Target sequence (A8B2U2 whole entry, looked up): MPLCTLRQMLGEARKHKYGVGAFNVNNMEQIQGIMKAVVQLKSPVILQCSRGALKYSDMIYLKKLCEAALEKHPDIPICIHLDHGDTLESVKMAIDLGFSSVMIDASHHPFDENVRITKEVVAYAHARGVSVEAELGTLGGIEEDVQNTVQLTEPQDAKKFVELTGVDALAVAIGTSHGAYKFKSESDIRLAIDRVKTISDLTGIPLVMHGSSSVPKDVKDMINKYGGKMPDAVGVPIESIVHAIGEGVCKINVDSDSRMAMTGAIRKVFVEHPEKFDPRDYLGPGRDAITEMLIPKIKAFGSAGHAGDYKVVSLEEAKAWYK
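Giardia FBPA (40 nM reagent) was preincubated 10 min at RT with compound (up to 57.5 uM final), then substrate plus GAPDH/TPI/NAD/arsenate coupling system with diaphorase/resazurin was added; resorufin fluorescence (525/598 nm) was read after 20 min.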
Hits are given with their value; [ ] = dose if it differs, or a comment. Unless noted, calls follow the shape of the dose curve; as a rule, active = well fitted curve in the direction sought with a large enough effect; inconclusive = small, poorly fitted or top-dose-only effect, or another doubt; inactive = no such curve, though single readings can be large; an effect the other way counts as inactive or inconclusive.

What do the screens show for `CCC(C)Sc1nc2c(c(=O)[nH]1)C(c1cccs1)C1=C(CCCC1=O)N2` (stereo not given)?
Vaccinia Venus: inconclusive; FMDV inh: inactive; Vaccinia mCherry: inactive; HCMV antiviral: -92.8; HCV inhibitor: inactive; Giardia FBPA inh: inactive

Results for COc1ccc(/C=N/Nc2nc(Nc3ccccc3)nc(N3CCCC3)n2)cc1[N+](=O)[O-] ?
Vaccinia Venus: inconclusive; FMDV inh: inactive; Vaccinia mCherry: inactive; HCMV antiviral: inconclusive; HCV inhibitor: inconclusive; Giardia FBPA inh: inactive

What do the screens show for `COc1ccc(/C=N\NC(=O)c2ccccc2OC)cc1COc1ccccc1C`?
Vaccinia Venus: inactive; FMDV inh: inactive; Vaccinia mCherry: inactive; HCMV antiviral: inactive; HCV inhibitor: inconclusive; Giardia FBPA inh: inactive

What do the screens show for `Cc1cc(C)n(CCC(=O)N/N=C/c2ccc(O)cc2O)n1`?
Vaccinia Venus: inconclusive; FMDV inh: inactive; Vaccinia mCherry: 20µM; HCMV antiviral: inactive; HCV inhibitor: inconclusive; Giardia FBPA inh: inactive

Results for CCCCn1c(N)c(N(CCOC)C(=O)c2ccc(C)c(S(=O)(=O)N3CCCCC3)c2)c(=O)[nH]c1=O ?
Vaccinia Venus: inactive; FMDV inh: inactive; Vaccinia mCherry: inactive; HCMV antiviral: inactive; HCV inhibitor: inconclusive

How did CC(C)Cn1c(SCC(=O)N2CCc3ccccc3C2)nc2cc(Cl)ccc2c1=O do in these assays?
Vaccinia Venus: inactive; FMDV inh: inactive; Vaccinia mCherry: inactive; HCMV antiviral: inactive; HCV inhibitor: inactive; Giardia FBPA inh: inactive

How did CCC(=O)N(Cc1cc(=O)[nH]c2ccccc12)c1ccc(C)cc1C do in these assays?
FMDV inh: inactive; HCMV antiviral: inactive; HCV inhibitor: inactive; Giardia FBPA inh: inactive

Results for Cc1ccc(-n2c(O)c(C=Nc3ccc(S(N)(=O)=O)cc3)c(=O)[nH]c2=O)cc1 ?
Vaccinia Venus: inactive; FMDV inh: inactive; Vaccinia mCherry: inactive; HCMV antiviral: -103.7; HCV inhibitor: inactive; Giardia FBPA inh: inactive

What do the screens show for `CCCc1nc2ccccc2n1CCc1ccccc1`?
Vaccinia Venus: inactive; FMDV inh: inactive; Vaccinia mCherry: inactive; HCMV antiviral: -73.6; HCV inhibitor: inactive[0.335 µM]; Giardia FBPA inh: inactive

How did COc1ccc2[nH]c3c(c2c1)CCN1C(=O)C(CC(=O)NCc2ccc(OC)c(OC)c2)C[C@H](C(=O)N2CCCCC2)[C@@]31CCc1ccccc1 (stereo not given in full) do in these assays?
Vaccinia Venus: inactive; FMDV inh: inactive; Vaccinia mCherry: inactive; HCMV antiviral: inconclusive; HCV inhibitor: 10µM

How did CC1CCCN(c2nc3c(-c4ccc(Cl)cc4)nnn3c3ccccc23)C1 (stereo not given) do in these assays?
Vaccinia Venus: inactive; FMDV inh: inactive; Vaccinia mCherry: inactive; HCMV antiviral: inactive

How did CCOP(=O)(OCC)C(Nc1ccc(C)cc1)c1ccco1 (stereo not given) do in these assays?
FMDV inh: inactive; HCMV antiviral: inactive; HCV inhibitor: inactive; Giardia FBPA inh: inactive

How did Cc1cc(F)c(Nc2ncnc3cc(OCc4ccccc4)ccc23)cc1O do in these assays?
FMDV inh: inactive; Giardia FBPA inh: inactive

Results for C=CCn1c(C)cc(-c2csc(NC(=O)C3CCN(c4ncnc5sc(C)c(C)c45)CC3)n2)c1C ?
FMDV inh: inconclusive; HCMV antiviral: inactive; HCV inhibitor: inactive

How did Cc1cc(Br)ccc1OCCCCN1CCCCC1 do in these assays?
Vaccinia Venus: inactive; FMDV inh: inactive; Vaccinia mCherry: inactive; HCMV antiviral: inactive; HCV inhibitor: 10µM; Giardia FBPA inh: inconclusive

How did CCC(C)Oc1cccc(C(=O)Nc2ccccc2N2CCOCC2)c1 (stereo not given) do in these assays?
FMDV inh: inactive; HCMV antiviral: inactive; HCV inhibitor: 7.08µM; Giardia FBPA inh: inactive

What do the screens show for `COc1cccc(NC(=O)COc2cc(O)c3c(c2)OC(C)(C)CC3=O)c1`?
Vaccinia Venus: inactive; FMDV inh: inactive; Vaccinia mCherry: inactive; HCMV antiviral: inactive; HCV inhibitor: inactive; Giardia FBPA inh: inactive

How did COc1cc(OC)c(OC)cc1/C=C1\CC(C)C/C(=C\c2cc(OC)c(OC)cc2OC)C1=O (stereo not given) do in these assays?
FMDV inh: 12.6µM; HCMV antiviral: -99.0; HCV inhibitor: inconclusive; Giardia FBPA inh: inactive

What do the screens show for `CC(=O)N1CCN(Cc2nc3cc([N+](=O)[O-])ccc3n2C)CC1`?
FMDV inh: inactive; HCMV antiviral: inactive; HCV inhibitor: inactive; Giardia FBPA inh: inactive

Results for COCCCN1C(=O)c2ccc(C(=O)Nc3ccc(C)cc3C)cc2C1=O ?
FMDV inh: inactive; HCMV antiviral: -92; HCV inhibitor: inactive; Giardia FBPA inh: inactive

Results for Cc1ccc(S(=O)(=O)C(c2ccccc2)c2c(C)noc2C)cc1 (stereo not given) ?
Vaccinia Venus: inactive; FMDV inh: inactive; Vaccinia mCherry: inactive; HCMV antiviral: -72; HCV inhibitor: inactive; Giardia FBPA inh: inactive

What do the screens show for `O=C(COc1ccccc1F)Nc1ccc2nc(SCC(=O)N3CCc4ccccc43)sc2c1`?
Vaccinia Venus: inactive; FMDV inh: inactive; Vaccinia mCherry: inactive; HCMV antiviral: inactive

How did O=C(CNc1cccc2ccccc12)N/N=C/c1ccccn1 do in these assays?
Vaccinia Venus: inactive; FMDV inh: inactive; Vaccinia mCherry: inconclusive; HCMV antiviral: inactive; HCV inhibitor: inactive; Giardia FBPA inh: inconclusive

Results for N#Cc1ccsc1NC(=O)c1ccc2ncsc2c1 ?
Vaccinia Venus: inactive; FMDV inh: inactive; Vaccinia mCherry: inactive; HCMV antiviral: inactive

Results for CCOC(=O)[C@]12Cc3cc(OC)ccc3[C@H]1N(C1CCCCC1)C(=O)c1cc(OC)ccc12 ?
Vaccinia Venus: inconclusive; FMDV inh: 12.6µM; Vaccinia mCherry: inconclusive; HCMV antiviral: -98.3

Results for CCOc1ccc(N(CC(=O)NC(C(C)C)C(C)C)S(=O)(=O)c2ccc(OC)c(OC)c2)cc1 ?
Vaccinia Venus: inactive; FMDV inh: inactive; Vaccinia mCherry: inactive; HCMV antiviral: inactive; HCV inhibitor: 10µM; Giardia FBPA inh: inactive

What do the screens show for `O=C(NCC1CCCO1)c1cc2c([nH]c3ccccc32)c(-c2cccc(Cl)c2)n1` (stereo not given)?
Vaccinia Venus: inconclusive; FMDV inh: inconclusive; Vaccinia mCherry: inconclusive; HCV inhibitor: 1.3µM; Giardia FBPA inh: inactive

What do the screens show for `COc1ccc(/C=N/c2nc3ccccc3n2CCN2CCCCC2)cc1OC`?
Vaccinia Venus: inactive; FMDV inh: inactive; Vaccinia mCherry: inactive; HCMV antiviral: -64; HCV inhibitor: inactive; Giardia FBPA inh: inactive

Results for CCOC(=O)c1cnc2c(OC)cccc2c1NCc1cccnc1 ?
FMDV inh: inconclusive; HCMV antiviral: -62; HCV inhibitor: inactive; Giardia FBPA inh: inactive

What do the screens show for `O=C(CN1CCN(S(=O)(=O)c2ccc(Cl)c(Cl)c2)CC1)N1CCCC1`?
Vaccinia Venus: inactive; FMDV inh: inactive; Vaccinia mCherry: inactive; HCMV antiviral: inactive; HCV inhibitor: inactive

How did O=S(c1ccccc1O)S(=O)c1ccccc1O (stereo not given) do in these assays?
Vaccinia Venus: inactive; FMDV inh: inactive; Vaccinia mCherry: inactive; HCMV antiviral: inactive; HCV inhibitor: 10µM

What do the screens show for `COc1ccc(OC)c(S(=O)(=O)N/N=C(/C)c2c[nH]c3ccccc23)c1`?
Vaccinia Venus: inactive; FMDV inh: inactive; Vaccinia mCherry: inactive; HCMV antiviral: inactive; HCV inhibitor: inactive; Giardia FBPA inh: inactive
